For some of these results: Results with a measured potency or affinity are listed apart.
Tests used:
Parameters in all cases: scale not given: direction of the effect not stated beside the values
[1] = target: Protein translocase subunit SecA (Escherichia coli (strain K12)) (UniProt P10408); test: Assay to Identify E. coli SecA ATPase Inhibitors; assay type: functional; details: 30 µM
[2] = target: T1, Ubiquitin-activating enzyme e1, putative (Leishmania donovani (strain BPK282A1)) (UniProt E9BSI1); test: Leishmania donovani Ubiquitin Activating Enzyme (LdE1); assay type: functional; details: 30 µM
T1 sequence (whole entry): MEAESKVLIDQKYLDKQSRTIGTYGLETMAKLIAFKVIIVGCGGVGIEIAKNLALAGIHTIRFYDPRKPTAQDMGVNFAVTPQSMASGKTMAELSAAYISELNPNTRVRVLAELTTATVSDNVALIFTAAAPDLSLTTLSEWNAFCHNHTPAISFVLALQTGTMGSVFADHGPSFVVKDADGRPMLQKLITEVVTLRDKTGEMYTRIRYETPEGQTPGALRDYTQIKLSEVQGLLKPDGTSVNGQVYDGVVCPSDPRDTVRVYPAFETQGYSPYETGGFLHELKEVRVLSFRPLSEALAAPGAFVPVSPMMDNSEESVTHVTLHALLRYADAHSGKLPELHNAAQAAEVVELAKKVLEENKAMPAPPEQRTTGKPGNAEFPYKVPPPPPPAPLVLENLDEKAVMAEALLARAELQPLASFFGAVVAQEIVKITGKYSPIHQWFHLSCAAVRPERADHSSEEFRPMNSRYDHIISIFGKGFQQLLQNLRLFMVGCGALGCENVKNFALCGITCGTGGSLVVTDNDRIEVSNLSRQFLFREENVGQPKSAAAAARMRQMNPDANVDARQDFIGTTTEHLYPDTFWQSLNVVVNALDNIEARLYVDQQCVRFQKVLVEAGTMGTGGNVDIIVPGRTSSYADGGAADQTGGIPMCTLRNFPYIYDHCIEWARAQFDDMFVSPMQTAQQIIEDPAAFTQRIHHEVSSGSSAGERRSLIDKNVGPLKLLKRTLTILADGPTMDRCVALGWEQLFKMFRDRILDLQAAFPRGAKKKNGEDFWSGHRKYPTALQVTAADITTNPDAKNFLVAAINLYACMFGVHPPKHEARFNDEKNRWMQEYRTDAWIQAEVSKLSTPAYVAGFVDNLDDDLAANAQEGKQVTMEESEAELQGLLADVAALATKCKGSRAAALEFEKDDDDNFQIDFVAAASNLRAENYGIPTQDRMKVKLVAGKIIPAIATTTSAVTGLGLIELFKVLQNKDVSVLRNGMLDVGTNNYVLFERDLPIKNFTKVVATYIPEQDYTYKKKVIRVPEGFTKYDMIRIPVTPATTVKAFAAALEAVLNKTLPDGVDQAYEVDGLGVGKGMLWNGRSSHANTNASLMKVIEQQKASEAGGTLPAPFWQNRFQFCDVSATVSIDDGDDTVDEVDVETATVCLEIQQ

[3] = target: Sialic acid-binding Ig-like lectin 9 (Homo sapiens) (UniProt Q9Y336); test: Hs-Siglec9 ALPHAscreen SOP 20170721; details: 10 µM
[4] = tested on: Trypanosoma cruzi; test: Trypanosoma cruzi phosphomannomutase and mannose-1-phosphate guanylyltransferase assay; assay type: functional; details: 10 µM
[5] = target: T2, Arginase-2, mitochondrial (Homo sapiens) (UniProt P78540); test: in vitro enzyme assay to detect the production of urea directly proportional to the activity of Arginase II; assay type: functional; details: 33.3 µM; note: in the data most compounds retested in dose-response had high values
T2 sequence (whole entry): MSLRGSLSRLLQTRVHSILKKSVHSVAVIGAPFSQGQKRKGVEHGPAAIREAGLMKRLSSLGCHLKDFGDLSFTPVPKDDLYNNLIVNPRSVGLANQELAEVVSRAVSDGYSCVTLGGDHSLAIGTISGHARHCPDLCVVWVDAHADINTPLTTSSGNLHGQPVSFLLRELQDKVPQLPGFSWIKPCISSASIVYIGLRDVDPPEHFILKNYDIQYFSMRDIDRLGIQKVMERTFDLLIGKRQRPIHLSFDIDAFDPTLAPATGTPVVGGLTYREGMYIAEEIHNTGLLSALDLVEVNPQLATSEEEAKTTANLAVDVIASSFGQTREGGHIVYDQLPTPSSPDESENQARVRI

[6] = target: T3, Proteasome subunit beta (Trypanosoma cruzi) (UniProt O96673); test: Trypanosoma cruzi proteasome chymotrypsin-like activity (TcProtChymo) assay.; note: in the data most compounds retested in dose-response had high values; assay type: functional; details: 9.37 µM
T3 sequence (whole entry): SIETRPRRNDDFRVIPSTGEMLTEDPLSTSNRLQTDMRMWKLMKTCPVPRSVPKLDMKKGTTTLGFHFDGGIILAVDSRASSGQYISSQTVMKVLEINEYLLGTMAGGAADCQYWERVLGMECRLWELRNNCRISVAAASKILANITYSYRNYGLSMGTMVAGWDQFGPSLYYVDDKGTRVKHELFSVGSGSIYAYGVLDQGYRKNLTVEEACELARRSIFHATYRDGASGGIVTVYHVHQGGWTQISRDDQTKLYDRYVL

[7] = organism: Homo sapiens; test: To identify inhibition of the IFN signalling (Jak-Stat) pathway via expression of an eGFP reporter gene under the control of an IFN-stimulated response element (ISRE) containing MxA promoter.; assay type: functional; details: 30 µM
[8] = target: T4, Tyrosyl-tRNA synthetase, putative (Trypanosoma cruzi (strain CL Brener)) (UniProt Q4DSP6); test: Trypanosoma cruzi tyrosyl tRNA synthetase (TcYRS) _High Tyrosine SOP; assay type: functional; details: 30 µM; note: in the data most compounds retested in dose-response had high values
T4 sequence (whole entry): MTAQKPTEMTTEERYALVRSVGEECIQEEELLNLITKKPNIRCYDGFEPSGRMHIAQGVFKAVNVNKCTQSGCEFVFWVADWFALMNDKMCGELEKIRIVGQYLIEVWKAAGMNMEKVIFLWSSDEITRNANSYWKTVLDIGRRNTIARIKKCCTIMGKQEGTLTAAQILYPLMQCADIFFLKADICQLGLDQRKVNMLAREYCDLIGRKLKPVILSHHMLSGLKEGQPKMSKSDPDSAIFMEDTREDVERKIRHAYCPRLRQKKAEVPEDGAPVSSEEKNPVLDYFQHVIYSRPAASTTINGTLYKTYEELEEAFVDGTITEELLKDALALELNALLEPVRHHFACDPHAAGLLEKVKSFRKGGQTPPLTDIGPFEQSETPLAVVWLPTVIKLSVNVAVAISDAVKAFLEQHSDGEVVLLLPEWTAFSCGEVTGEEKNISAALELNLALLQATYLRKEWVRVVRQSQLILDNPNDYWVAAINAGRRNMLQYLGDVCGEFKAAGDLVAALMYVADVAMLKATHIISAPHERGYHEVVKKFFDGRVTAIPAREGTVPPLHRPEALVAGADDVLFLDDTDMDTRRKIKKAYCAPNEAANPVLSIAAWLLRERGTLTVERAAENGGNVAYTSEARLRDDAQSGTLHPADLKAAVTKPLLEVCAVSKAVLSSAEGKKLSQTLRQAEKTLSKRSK

[9] = target: T4, Tyrosyl-tRNA synthetase, putative (Trypanosoma cruzi (strain CL Brener)); test: Trypanosoma cruzi tyrosyl tRNA synthetase (TcYRS) SOP; assay type: functional; details: 30 µM
[10] = target: Chromo domain-containing protein 1 (Saccharomyces cerevisiae (strain ATCC 204508 / S288c) (Baker's yeast)) (UniProt P32657); test: ScCHD-1 Enzyme Inhibition Assay; assay type: functional; details: 30 µM; note: in the data most compounds retested in dose-response had high values
Chromo domain-containing protein 1 (Saccharomyces cerevisiae (strain ATCC 204508 / S288c) (Baker's yeast)), sequence (P32657 whole entry, the tested form may be a part): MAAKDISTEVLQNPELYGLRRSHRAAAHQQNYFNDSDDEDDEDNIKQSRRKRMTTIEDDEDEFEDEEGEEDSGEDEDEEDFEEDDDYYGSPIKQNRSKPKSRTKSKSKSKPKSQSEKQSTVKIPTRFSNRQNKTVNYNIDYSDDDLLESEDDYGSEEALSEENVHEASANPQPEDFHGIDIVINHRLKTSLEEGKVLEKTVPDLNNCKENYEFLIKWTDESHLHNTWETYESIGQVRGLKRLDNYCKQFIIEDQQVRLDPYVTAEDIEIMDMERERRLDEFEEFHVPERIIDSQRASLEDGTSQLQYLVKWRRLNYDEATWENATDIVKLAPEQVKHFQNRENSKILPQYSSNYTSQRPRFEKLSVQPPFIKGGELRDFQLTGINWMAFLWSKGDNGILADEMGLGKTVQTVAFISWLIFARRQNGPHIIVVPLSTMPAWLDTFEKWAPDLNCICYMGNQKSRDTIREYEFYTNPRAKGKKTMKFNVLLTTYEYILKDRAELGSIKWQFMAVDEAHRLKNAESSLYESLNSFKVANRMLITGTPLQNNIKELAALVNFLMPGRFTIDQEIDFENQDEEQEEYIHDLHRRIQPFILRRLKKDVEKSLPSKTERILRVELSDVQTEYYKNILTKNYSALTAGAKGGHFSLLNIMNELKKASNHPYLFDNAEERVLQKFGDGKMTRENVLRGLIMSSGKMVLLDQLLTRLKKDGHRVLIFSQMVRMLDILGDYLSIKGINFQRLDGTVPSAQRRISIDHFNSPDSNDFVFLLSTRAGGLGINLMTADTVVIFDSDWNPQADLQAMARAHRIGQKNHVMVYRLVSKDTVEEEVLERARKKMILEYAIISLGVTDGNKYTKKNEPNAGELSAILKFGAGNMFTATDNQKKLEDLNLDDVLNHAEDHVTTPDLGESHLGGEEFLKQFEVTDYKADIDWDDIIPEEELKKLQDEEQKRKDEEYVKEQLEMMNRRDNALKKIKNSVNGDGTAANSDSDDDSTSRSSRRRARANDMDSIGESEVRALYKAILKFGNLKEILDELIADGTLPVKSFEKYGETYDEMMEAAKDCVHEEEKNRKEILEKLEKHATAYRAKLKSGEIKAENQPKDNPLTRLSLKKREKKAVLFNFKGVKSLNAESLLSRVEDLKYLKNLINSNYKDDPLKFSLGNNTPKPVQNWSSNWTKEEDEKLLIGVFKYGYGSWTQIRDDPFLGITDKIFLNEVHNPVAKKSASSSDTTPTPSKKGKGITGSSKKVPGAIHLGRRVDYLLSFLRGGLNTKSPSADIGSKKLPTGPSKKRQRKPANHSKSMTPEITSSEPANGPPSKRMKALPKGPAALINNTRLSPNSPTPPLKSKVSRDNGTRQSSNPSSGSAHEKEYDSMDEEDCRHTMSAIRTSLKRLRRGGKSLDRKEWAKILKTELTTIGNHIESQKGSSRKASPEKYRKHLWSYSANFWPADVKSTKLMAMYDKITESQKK

Protein translocase subunit SecA (Escherichia coli (strain K12)), sequence (P10408 whole entry): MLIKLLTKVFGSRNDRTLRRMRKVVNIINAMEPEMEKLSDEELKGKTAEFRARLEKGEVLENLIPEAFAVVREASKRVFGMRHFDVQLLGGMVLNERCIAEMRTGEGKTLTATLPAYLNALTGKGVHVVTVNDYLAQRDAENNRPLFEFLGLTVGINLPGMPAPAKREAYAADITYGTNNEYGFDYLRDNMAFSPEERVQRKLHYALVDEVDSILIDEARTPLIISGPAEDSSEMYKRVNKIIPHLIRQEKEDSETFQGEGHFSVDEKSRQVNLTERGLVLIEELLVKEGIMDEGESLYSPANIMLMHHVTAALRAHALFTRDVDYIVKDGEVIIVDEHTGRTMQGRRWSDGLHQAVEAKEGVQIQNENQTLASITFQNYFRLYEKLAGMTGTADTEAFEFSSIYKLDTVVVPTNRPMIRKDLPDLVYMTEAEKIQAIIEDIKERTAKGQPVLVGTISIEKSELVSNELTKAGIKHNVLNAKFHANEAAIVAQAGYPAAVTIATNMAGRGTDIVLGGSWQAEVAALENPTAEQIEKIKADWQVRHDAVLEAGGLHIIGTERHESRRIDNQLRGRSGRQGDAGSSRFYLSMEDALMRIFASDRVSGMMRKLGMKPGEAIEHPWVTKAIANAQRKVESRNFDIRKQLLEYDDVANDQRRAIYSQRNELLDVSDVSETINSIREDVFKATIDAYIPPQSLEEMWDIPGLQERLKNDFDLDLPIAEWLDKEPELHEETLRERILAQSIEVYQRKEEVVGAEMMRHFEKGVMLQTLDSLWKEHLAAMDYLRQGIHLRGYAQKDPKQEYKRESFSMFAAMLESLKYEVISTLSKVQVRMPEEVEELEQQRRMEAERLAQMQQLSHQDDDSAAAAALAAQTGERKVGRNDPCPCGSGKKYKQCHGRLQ
Sialic acid-binding Ig-like lectin 9 (Homo sapiens), sequence (Q9Y336 whole entry): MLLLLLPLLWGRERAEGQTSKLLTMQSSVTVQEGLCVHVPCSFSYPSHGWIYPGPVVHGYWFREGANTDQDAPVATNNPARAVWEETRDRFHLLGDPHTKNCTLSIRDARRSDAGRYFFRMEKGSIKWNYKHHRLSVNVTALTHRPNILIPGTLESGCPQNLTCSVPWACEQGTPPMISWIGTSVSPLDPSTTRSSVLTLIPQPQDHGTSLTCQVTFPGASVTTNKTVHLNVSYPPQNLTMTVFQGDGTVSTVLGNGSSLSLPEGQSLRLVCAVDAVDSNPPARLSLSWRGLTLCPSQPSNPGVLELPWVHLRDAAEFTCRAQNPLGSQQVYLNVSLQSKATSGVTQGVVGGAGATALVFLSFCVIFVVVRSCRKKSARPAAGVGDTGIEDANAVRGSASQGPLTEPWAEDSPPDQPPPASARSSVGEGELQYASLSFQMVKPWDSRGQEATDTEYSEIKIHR

SMILES | Percent Effect [1] | Percent Effect [2] | Percent Effect [3] | Percent Effect [4] | Percent Effect [5] | Percent Effect [6] | Percent Effect [7] | Percent Effect [8] | Percent Effect [9] | Percent Effect [10]
CS(=O)(=O)c1ccccc1C(=O)NCCCN1CCc2ccccc2C1 | -5.27% | 18.7% | 2.07% | 7.03% | -0.887% | 17.1% | -1.14% | 3.68% | 15.4% | -11.6%
CNC(=O)CN1CCCC12CCN(C(=O)c1ccsc1)CC2 | -4.84% | 27.3% | 3.61% | 3.94% | -1.83% | 5.06% | 1.81% | 6.76% | -92.5% | -11.2%
Cc1ccc(CCN2CCC(N(C)Cc3noc(C4CC4)n3)C2)cc1 (stereo not given) | -0.729% | 10.3% | -7.58% | 0.0939% | 3.69% | 11.7% | -3.17% | 5.26% | 8.43% | -4.27%
CCOCC1CC2(CCN(C(=O)c3ccccc3F)CC2)CO1 (stereo not given) | -6.56% | 6.49% | -7.4% | -3.41% | -7.29% | -0.794% | -3.95% | 2.63% | 7.69% | -0.095%
CCC(NC(=O)c1ccco1)c1ccccc1OCC(=O)N1CCCC1 (stereo not given) | -0.841% | 20.5% | -7.21% | 8.92% | -5.33% | 12.5% | 13.3% | 3.35% | 22.9% | -5.94%
Cc1cc(CNc2cc(Cl)ccc2Cl)no1 | -0.772% | 0% | 3.56% | 4.79% | 0% | 4.69% | 8.6% | -11% | 6.02% | -0.0633%
Cc1cc(CN(C)C(=O)c2ccc(Cl)c(S(C)(=O)=O)c2)no1 | -9.03% | 13.3% | 7.77% | 3.81% | -4.88% | 9.41% | 6.05% | 1.58% | 10.3% | -11.5%
CCN1CCC2(CCC(=O)N2Cc2cccc(C)n2)CC1 | -2.48% | 9.09% | -0.0986% | -0.188% | 0.457% | 2.49% | -13.7% | 7.73% | 15% | -11.3%
CSc1ccccc1C(C(=O)O)N1CCN(Cc2ccccn2)CC1 (stereo not given) | -6% | 13.5% | 6.14% | 9.21% | 60.5% | 10.8% | 14.2% | 6.92% | 19.5% | 0.128%
CN(C)CC1CN(Cc2ccsc2)Cc2nccn2C1 (stereo not given) | -3.4% | 6.49% | -4.24% | -1.85% | 3.24% | 18.4% | -9.26% | 8.95% | 12.8% | 6.09%
CN1CCC/C1=N\S(=O)(=O)c1ccc(NC(=O)c2ccc(F)cc2)cc1 | 1.02% | 26% | 3.66% | 6.34% | 28.5% | 9.82% | 14.2% | 5.88% | 28.2% | -9.94%
CCN1CCO[C@]2(CCC[C@H]2COCc2csc(C)n2)C1 | -5.1% | -1.3% | 11% | -0.292% | -7.29% | 3.27% | -2.57% | 3.68% | 5.13% | -0.161%
CCn1cc(NC(=O)NCc2ccc3c(c2)OCCO3)cn1 | -3.41% | 20.8% | 4.42% | -2.98% | 4.3% | 7.37% | 12.6% | 11.8% | 21.2% | -7.59%
COCc1nc(C(=O)NS(=O)(=O)c2cc(F)ccc2F)cs1 | -3.64% | -2.56% | -5.81% | -1.41% | -1.64% | -0.939% | 22.9% | -0.478% | -6.02% | 4.47%
CCc1nc(CN2CCCN(C(=O)CCSC)CC2)cs1 | -1.79% | 12.8% | -12.3% | -7.98% | 6.15% | 9.81% | 22.8% | 0.478% | 18.1% | -4.21%
CCc1nc(CN2CCCN(C(=O)c3c(C)noc3C)CC2)cs1 | -2.47% | 10.3% | -1.6% | 0.0939% | 2.87% | 8.11% | 13.8% | 3.35% | 8.43% | -3.62%
CS(=O)(=O)c1ccc(NC(=O)NCc2ccc3c(c2)CCC3)cn1 | -2.45% | 0% | -3.31% | 4.04% | -38.9% | -6.06% | 4.37% | 5.26% | 8.43% | -1.11%
CC(=O)N1CCc2c(nc(-c3ccncc3)nc2N(C)CC(O)CO)C1 (stereo not given) | -4.98% | 2.7% | 3.26% | -2.62% | 5.94% | 3.94% | 12.2% | 5.85% | 14.6% | -4.24%
c1cnn(CC2CCCCN2Cc2cn3ccsc3n2)c1 (stereo not given) | -2.05% | 10.3% | 13.3% | 9.67% | 0% | 9.98% | 15.8% | 10.1% | 18.1% | -1.18%
